Compound activity: PubChem, National Center for Advancing Translational Sciences (NCATS)
Hits are enriched below; roughly 19% of the tested compounds scored in any of these assays.
uPA generation: inhibitors of cell surface uPA generation | cell surface uPA generation assay, qHTS | Potency, µM (top dose mostly 38.3 µM), without a hit: top-dose activity change, negative = inhibition, hits mostly inhibitors | AID 540303 | hit rate 0.31% among 330,000; active = well fitted inhibition curve with a large enough effect; inconclusive = small, poorly fitted or top-dose-only effect; inactive = no such curve, though single readings can be large or run the other way; tested in mouse RAW 264.7 cells; also: potency is read from the fitted curve at half-maximal effect; nearly all actives have a fitted effect of over 55% in size
IL1B secr inh: inhibitors of inflammasome signaling (IL-1 beta secretion). activity change, % at 57.5 µM. THP-1 LPS/ATP IL-1B secretion, AlphaLISA, 16 h; hits give low values. AID 743279. hit rate 4.7% among 360,000; in the data active = activity change below about -50%; inconclusive = mostly about -30% to -49%
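THP-1 cells pretreated 1 hr with compounds (up to 57.5 uM final), then stimulated with LPS (250 ng/mL final) plus ATP (1.25 mM final); secreted IL-1B measured by AlphaLISA after 16 hr, decreased signal indicating inhibition.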
DT40 TDP1 CPT: growth inhibition of DT40 Tdp1-/-;hTDP1 cells with camptothecin (screen for TDP1 inhibitors); chicken DT40 Tdp1-/-;hTDP1 cells + 20 nM CPT, ATP luminescence, 48 h; hit rate 12% among 420,000; Potency, µM (top dose mostly 46.2 µM), for inactives: at the highest dose activity change, negative = growth inhibition, most hits filed as inhibitors; also: potency is read from the fitted curve at half-maximal effect; nearly all actives have a fitted effect of over 55% in size
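Chicken DT40 Tdp1-/- cells stably complemented with human TDP1 were seeded at 400 cells/well in medium containing 20 nM camptothecin, exposed to pin-transferred compounds, and grown at 37 °C for at least 48 hr. Viability was read as ATP luminescence.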
DT40 TDP1 no CPT: qHTS for Inhibitors of human tyrosyl-DNA phosphodiesterase 1 (TDP1): qHTS in cells in absence of CPT. DT40 Tdp1-/- hTDP1 cells, no CPT, ATP luminescence, 48 h. Potency, µM (top dose mostly 46.2 µM), for the others: at the top dose activity change, negative = growth inhibition, actives largely listed as inhibitors. hit rate 15% among 420,000; also: potency is read from the fitted curve at half-maximal effect; nearly all actives have a fitted effect of over 55% in size
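Stably hTDP1-transfected Tdp1-null chicken DT40 cells were treated with library compounds minus camptothecin and grown for at least 48 hr at 37 °C, after which cellular ATP was quantified by luminescence.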
HT1080-NT tox: kills 2HG-producing HT-1080-NT fibrosarcoma cells | HT-1080-NT fibrosarcoma viability, CellTiter-Glo ATP luminescence, 48 h | Potency, µM (titrated, usually from 46.1 µM), inactives show at the top dose activity, negative = less viability, usual class: cytotoxic | hit rate 1.6% among 360,000;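 also: NT is the 2HG producing partner of a matched IDH1 knockdown line; potency is read from the fitted curve at half-maximal effect; 0% = DMSO-treated cells and -100% = media-only wells without cells; nearly all actives have a fitted effect of over 55% in size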
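Luminescent CellTiter-Glo readout after 48 hours of compound exposure at 37 degrees C defined viability of HT-1080-NT cells. Activity was normalized to DMSO wells and cell-free media wells; concentration-response curves were fitted and assigned curve classes.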
HT1080 IDH1KD tx: toxicity to HT-1080 IDH1 knockdown cells (counter line) | HT-1080 IDH1 knockdown viability, ATP luminescence, 48 h | AID 686971 | Potency, µM (top dose mostly 46.1 µM), for the others: at the highest dose activity, negative = toxicity, usual class: cytotoxic | hit rate 2% among 360,000;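 also: potency is read from the fitted curve at half-maximal effect; 0% = DMSO wells and -100% = cell-free medium wells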
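In this qHTS, HT-1080 cells depleted of IDH1 are exposed for 48 h at 37 °C to compound titrations. Toxicity is scored from CellTiter-Glo luminescence, with DMSO as full viability and medium alone as none.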
The depositor's hits bear a star; u = inconclusive; x = no result shown; [ ] = remark or other dose. Unless noted, calls follow the shape of the dose curve; as a rule, active = well fitted curve in the direction sought with a large enough effect; inconclusive = small, poorly fitted or top-dose-only effect, or another doubt; inactive = no such curve, though single readings can be large; an effect the other way counts as inactive or inconclusive. Unless noted, % is scaled to controls: 0 for no effect and ±100 for the full control effect.

SMILES	uPA generation	IL1B secr inh	DT40 TDP1 CPT	DT40 TDP1 no CPT	HT1080-NT tox	HT1080 IDH1KD tx
C=CC[n+]1c(-c2ccc(OC)cc2)csc1NNC(=O)Nc1ccccc1	-1%	-25	7.3µM*	5.2µM*	u	u
O=C(Nc1cc(Cl)ccc1Cl)Nn1cnnc1	-1%	15	15%	3%	10%	4%
CCN(CC)C(=O)c1cccc(NC(=O)c2cc(-c3ccccn3)nc3ccccc23)c1	5%	3	u	16µM*	2%	8%
Nc1c(C(=O)c2ccc(Cl)cc2)sc2nsc(SCCN3CCOCC3)c12	-2%	11	4.6µM*	9.2µM*	15%	19%
N#C/C(=C\c1ccco1)Sc1nc2ccccc2s1	-6%	-66*	-17%	-18%	-7%	-18%
CCC(=O)OC1C2CC3=C4CC(=O)OC(c5ccoc5)[C@]4(C)CCC3[C@@](C)(C2=O)C(CC(=O)OC)C1(C)C (stereo not given in full)	x	x	-2%	-2%	x	x
Cc1cc(C)c2nc(SCC(=O)N3CC(=O)Nc4ccccc43)c(C#N)cc2c1	-10%	44	1.3µM*	1.3µM*	u	0.92µM*
C[C@H]1CN([C@@H](C)CO)C(=O)c2cc(-c3cccc(F)c3)cnc2O[C@H]1CN(C)C(=O)c1cnccn1	x	-14	-11%	-12%	0%	2%
CCC(=O)N1N=C(c2ccc(Cl)cc2)CC1c1ccco1 (stereo not given)	-4%	x	23µM*	12µM*	-3%	-10%
Cc1nn(CC(=O)NC2CCC(C)CC2)c(C)c1[N+](=O)[O-] (stereo not given)	-20%	-11	u	0%	-7%[9.24 µM]	-3%
CCC1Cc2[nH]c(=S)[nH]c(=O)c2C(c2ccc(F)cc2)O1 (stereo not given)	x	13	7%	10%	-1%	16%
COc1ccc(C(=O)N/N=C/c2c(CO)cnc(C)c2O)cc1	u	33	5.8µM*	23µM*	-14%	-18%
CC(O)C(NS(=O)(=O)c1ccc(Cl)cc1)C(=O)OCC(=O)c1ccc2c(c1)NC(=O)CO2 (stereo not given)	7%	13	-15%	7%	4%	13%
CCOc1ccccc1CNC(=O)C1CCN(C(=O)N2CC(C)Oc3ccc(C)cc32)CC1 (stereo not given)	-14%	0	21µM*	u	-2%	0%
O=C(Cn1c(-c2cccs2)cc2cc(F)ccc21)NCCCN1CCN(c2ccccc2F)CC1	x	x	21µM*	21µM*	x	x
COc1ccc(Cc2noc(CN3CCN(c4ccc(Cl)cn4)CC3)n2)cc1OC	-4%	u	u	18µM*	-29%	-28%
CCN1C(=O)[C@@H]2[C@@H](c3ccc(-c4ccc(OC)cc4)cc3)N3CCC[C@@]3(C(=O)OC)[C@@H]2C1=O	-13%	-3	u	21µM*	2%	1%
Cc1cc(SCC(=O)N/N=C/c2ccc(O)cc2O)nc2ccccc12	-12%	118	u	4.1µM*	u	u
Cc1ccc(S(=O)(=O)N2CCCCC2)cc1NC(=O)COC(=O)CN1C(=O)NC2(CC(C)CC(C)(C)C2)C1=O (stereo not given)	10%	-21	u	u	3%	9%
CSc1ncccc1C(=O)OCC(=O)NCc1ccc2c(c1)OCO2	10%	22	3%	7%	-1%	1%
Cc1cc(SCC(=O)Nc2nsc(-c3ccc(C(C)(C)C)cc3)n2)nc2ccccc12	x	x	u	-99%	x	x
Cc1ccc(C)c(Cn2nnc3c(=O)[nH]c(C4CCN(S(=O)(=O)c5ccc(S(=O)(=O)N(C)C)cc5)CC4)nc32)c1	1%	u	18µM*	u	-11%	0%
COc1ccc(OCC(O)Cn2c(=N)n(Cc3ccccc3)c3ccccc32)cc1 (stereo not given)	x	-97*	u	6.5µM*	u	11µM*
CCOC(=O)C1=C(C)N=c2s/c(=C/c3cccc([N+](=O)[O-])c3O)c(=O)n2C1c1ccc(OC)cc1OC (stereo not given)	2%	20	u	u	0%	1%
